# High-throughput results from PubChem.
# Rev-erbA mod – modulators of human Rev-erb alpha DNA binding; Rev-erbα–FITC-DNA binding, fluorescence polarization, 90 min; activity, % at 10 µM; actives 0.79% (n = 370,000);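 active = activity above about 14%, limit read from the data; passing the limit was not always enough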
# Target sequence (P20393 whole entry, looked up): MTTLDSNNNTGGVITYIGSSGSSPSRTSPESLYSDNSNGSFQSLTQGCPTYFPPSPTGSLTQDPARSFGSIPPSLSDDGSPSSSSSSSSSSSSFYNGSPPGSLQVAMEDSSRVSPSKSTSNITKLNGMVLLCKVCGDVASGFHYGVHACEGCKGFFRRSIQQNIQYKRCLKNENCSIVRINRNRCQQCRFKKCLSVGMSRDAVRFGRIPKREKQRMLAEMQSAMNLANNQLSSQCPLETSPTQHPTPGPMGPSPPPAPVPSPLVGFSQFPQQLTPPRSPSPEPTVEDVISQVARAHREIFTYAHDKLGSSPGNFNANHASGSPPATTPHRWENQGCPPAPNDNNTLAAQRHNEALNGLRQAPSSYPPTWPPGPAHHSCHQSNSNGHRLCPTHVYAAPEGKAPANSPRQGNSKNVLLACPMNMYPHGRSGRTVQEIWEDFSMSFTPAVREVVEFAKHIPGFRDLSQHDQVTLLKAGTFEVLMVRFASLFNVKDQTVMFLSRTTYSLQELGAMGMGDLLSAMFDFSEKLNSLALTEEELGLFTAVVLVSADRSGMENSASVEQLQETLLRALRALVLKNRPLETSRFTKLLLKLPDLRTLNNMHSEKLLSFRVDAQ
# ABCB6 inh 2 – inhibitors of human ABC transporter ABCB6; Q9NP58; AID 602162; K562-ABCB6 porphyrin accumulation, flow cytometry, 1 h; stronger effect = lower value; actives 0.19% (n = 360,000); fluorescence ratio to DMSO, % at 10 µM;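 active = fluorescence ratio to DMSO below 75%, the collection mean minus 3 SD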;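 note: signal is porphyrin accumulated inside mitochondria; lower ratio means ABCB6 inhibition with less porphyrin fluorescence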
# Exocytosis inh – lytic granule exocytosis inhibition | TALL-104 LAMP-1 surface exposure, flow cytometry; cells stimulated with thapsigargin and PMA | inhibition, % at 10 µM | actives 0.66% (n = 360,000) | AID 651702;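 active = inhibition above about 55%, limit read from the data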
# VLA-4 inh – inhibition in a human VLA-4 binding assay | P13612 | VLA-4 expressing cells, ligand binding flow cytometry | inhibition, % (about 7 µM as worked out from the volumes in the protocol) | actives 0.2% (n = 330,000) | AID 2557; in the data active = inhibition above about 50%
# PG9 Ab binder – binds the HIV-1 gp120 antibody PG9. TR-FRET gp120-PG9 antibody binding. inhibition, % at 6.7 µM. actives 0.43% (n = 360,000); in the data active = inhibition above about 8.5%
# NR1D1 mod conf – confirmation of modulators of human Rev-erb alpha DNA binding; Rev-erb alpha FITC-DNA binding, fluorescence polarization, 90 min; activation, % at 25 µM; actives 61% (n = 3,000); shares compounds with Rev-erbA mod;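 active = activation at or above a set limit, or at least 3 SD above the negative control mean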
# RORg counter – RORgamma DNA-binding activity, dose-response counter-screen. shares compounds with Rev-erbA mod. actives 8% (n = 910). purified RORgamma protein-FITC-DNA binding, fluorescence polarization. AID 1259320. IC50, µM;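 active = Compounds whose fitted half-maximal concentration for disrupting protein-DNA binding is below 10 micromolar; the record names Rev-erb in its text, so the target is in doubt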
# Hits are given with their value; i = inactive; nt = not tested or not shown. Most compounds without a hit are left out; they make up all but 2% or so of the library.
SMILES,Rev-erbA mod,ABCB6 inh 2,Exocytosis inh,VLA-4 inh,PG9 Ab binder,NR1D1 mod conf,others
Cc1occc1C(=O)N/N=C/c1c(O)ccc2ccccc12,25,i,i,i,i,25,
COc1cccc(OCC(C)CN2CCC(C(O)(c3ccccc3)c3ccccc3)CC2)c1 (configuration not stated),i,nt,nt,nt,nt,nt,
FC(F)(F)c1ccc(N2CCN(c3ncnc4c3nnn4Cc3ccccc3)CC2)nc1,20.8,i,i,i,i,i,
O=C(CCc1ccccc1)Nc1cccc([N+](=O)[O-])c1,i,i,i,i,i,nt,
Cc1ccc(Nc2nc(C(=O)N3CCC(C(=O)N4CCN(C)CC4)CC3)cs2)cc1,i,i,i,i,i,nt,
CCOC(=O)C(C)(C)CC#CCN(CC#Cc1ccccc1)S(=O)(=O)c1ccc(C)cc1,i,nt,nt,nt,i,nt,
Cc1ccc(CN2C(=O)N/C(=C\c3ccc(N4CCOCC4)cc3)C2=O)cc1,i,i,i,i,i,nt,
Cc1cc(NC(=O)CSc2ncnc3c2cnn3-c2ccccc2)no1,i,i,i,i,i,nt,
Nc1[nH]c(C(=O)c2ccc(Br)cc2)c(-c2ccc(Br)cc2)c1C(=O)N1CCCCC1,i,nt,nt,nt,nt,nt,
Cc1ccc2nc(-c3ccc(NC(=O)CCS(=O)(=O)c4ccccc4)cc3)sc2c1,19,i,i,i,i,23,
Cn1c(=O)c(NCCO)c2c3c(cccc31)C(=O)c1ccccc1-2,100.7,i,i,i,i,118.3,RORg counter=i
CCN(c1ccc(NC(=O)CCc2nc3sc4c(c3c(=O)[nH]2)CCCC4)cc1)C(C)C,i,i,i,i,i,nt,
CCC[C@H]1[C@@H](NC(=O)c2cccc(N(C)C)c2)CC[C@@]23CCCN2C(=O)CCC[C@@H]13,i,nt,nt,nt,nt,nt,
CCNC1=C(Cl)C(=O)c2ccccc2C1=O,i,i,i,i,i,nt,
O=C(Nc1ccc(O)c(-c2nc3ccccc3s2)c1)c1cccs1,360.1,i,i,i,36.1,702.9,RORg counter=i
C=CCN1[C@@H](CC(C)C)COc2cccc(N3CCCC3)c2S1(=O)=O,i,nt,nt,nt,nt,nt,
Cn1c(=O)cc(OCCCC(=O)Nc2cc(C(F)(F)F)ccn2)c2ccccc21,i,nt,nt,nt,nt,nt,
COc1cc(OC)cc(-n2c3nc4ccccc4nc3c3c(=O)n(CC4CCCO4)cnc32)c1 (configuration not stated),299.8,nt,nt,i,i,142.4,RORg counter=i
COc1ccc(Cn2ccc3ccc(-c4ccc5ccn(C(=O)c6ccccc6C)c5c4)cc32)cc1,i,nt,nt,nt,nt,nt,
CCc1cccc(NC(=O)C2CCN(S(=O)(=O)c3ccc4[nH]c(=O)ccc4c3)CC2)c1,i,i,i,i,i,nt,
Cc1cc2nc(SCC(=O)Nc3nonc3C)c3c(c2cc1C)CCCC3,103,i,i,i,i,81,
O=C(O)c1cccc(C(=O)c2cccc3ccccc23)c1,i,i,i,i,i,nt,
O=c1c2ccccc2nc2sc3ccccc3n12,21.6,i,i,i,i,32.3,RORg counter=i
COc1ccccc1NC(=O)COC(=O)c1c(NC(C)=O)sc(C)c1C,19,i,i,nt,i,i,
CCOC(=O)C1Nc2c(F)cc(C)cc2C2c3ccccc3CC12 (configuration not stated),108.9,i,i,i,i,44.0,
SMILES,Rev-erbA mod,ABCB6 inh 2,Exocytosis inh,VLA-4 inh,PG9 Ab binder,NR1D1 mod conf,others
CCc1cc2c(C)ccc(C)c2nc1SCC(=O)Nc1c[nH]c(=O)[nH]c1=O,53.3,i,i,i,i,44.0,RORg counter=i
COc1ccc(/C(O)=C2/C(=O)C(=O)N(Cc3cccnc3)C2c2ccccn2)cc1 (configuration not stated),i,i,i,i,i,nt,
Cc1cc(Br)c(NC(=O)Cn2c([N+](=O)[O-])cnc2C)cc1C,i,i,i,i,i,nt,
Cc1ccc(C(=O)n2ccc3ccc(-c4ccc5ccn(Cc6ccccc6)c5c4)cc32)cc1,39.0,nt,nt,nt,nt,26.9,
CCCS(=O)(=O)NC(=O)C1(C)CCN(C(=O)c2ccc(C(=O)OC)cc2)C1 (configuration not stated),i,i,i,nt,i,nt,
CCOc1ccc(CCNC(=O)Cc2ccccc2)cc1OCC,i,nt,nt,nt,nt,nt,
O=C(Nc1cccnc1)C1Cc2c(-c3cccc(F)c3)ccnc2O1 (configuration not stated),i,i,i,nt,i,nt,
CC1CCN(C2=NC(=O)N(c3ccc(Br)cc3)C(=O)C2)CC1,i,nt,nt,nt,nt,nt,
Cc1nn(-c2ccc(F)cc2)c2nc(N)c(C#N)c(-c3cccs3)c12,80,i,i,i,i,45,
CCn1c(=O)cc(SCC(=O)Nc2ccc(Cl)cc2)c2ccccc21,138,i,i,i,i,90,RORg counter=i
COc1cccc(-c2cc(=O)c3cc(NC(=O)c4ccccc4)ccc3[nH]2)c1,26.1,i,i,i,i,i,
COc1ccc(NC(=O)c2sc3nc(N4CCCC4)c4c(c3c2N)CC(C)(C)OC4)cc1,127,i,i,i,i,80,RORg counter=i
Cc1nn(-c2ccccc2)c(Cl)c1/C=N/Nc1nncc(=O)[nH]1,25,i,i,i,i,i,
N#Cc1ccc(NC(=O)Nc2cccc(C#N)c2)cc1,i,i,i,i,i,nt,
O=[N+]([O-])c1ncccc1OCCOc1ccc(Cl)cc1Cl,i,nt,nt,nt,nt,nt,
Cc1nc2ccc(C(=O)OCc3nnc(-c4ccc(Br)cc4)o3)cc2nc1C,23,i,i,i,i,19,
Cc1occc1-c1nnc(SCC(=O)N[C@@H]2CCc3ccccc32)n1-c1ccccc1,i,nt,nt,nt,nt,nt,
c1ccc(Nc2nc(-c3ccncc3)nc3ccccc23)cc1,30.1,i,i,i,i,22.8,
CCOc1ccccc1NC(=O)c1nnn(CC(=O)Nc2cc(C)cc(C)c2)c1N,21.3,i,i,i,i,32.1,RORg counter=i
C=CCN1[C@H](Cc2ccccc2)COc2cc(F)ccc2S1(=O)=O,i,nt,nt,nt,nt,nt,
COc1cc(NC(=O)CCc2nnc3ccc(N4CCN(c5cccc(OC)c5)CC4)nn23)cc(OC)c1,29,i,i,i,i,i,
CCCCOC(=O)c1cc(C)nc2ccc(Br)cc12,44.4,i,i,i,i,33.4,RORg counter=i
COC(=O)[C@]12C[C@H](CC(=O)NCC34CC5CC(CC(C5)C3)C4)C(=O)N(Cc3ccccc3)C1=C[C@H](C(C)C)O[C@@H]2C1CC1,i,nt,nt,nt,i,nt,
Cc1ccccc1NC(=O)CN1CCC(C(=O)c2ccc3c(c2)OCCO3)CC1,i,i,i,i,i,nt,
CCCCOc1ccc(C(=O)n2ccc3ccc(-c4ccc5ccn(Cc6ccc(OC)cc6)c5c4)cc32)cc1,34.7,nt,nt,nt,nt,i,
CCCCN(C(=O)c1ccco1)c1nnc(-c2cc(OC)c(OC)c(OC)c2)s1,99.0,i,i,i,i,i,
CCOC(=O)c1ccc(NC(=O)COc2cc(=O)n(CC)c3ccccc23)cc1,28,i,i,i,i,27,
Cc1ccc2c(c1)C(O)(CC(=O)c1ccc(C)s1)C(=O)N2 (configuration not stated),i,i,i,i,i,nt,
